According to PMC5700166:
Changes are numbered by the printed parent chain.

Key:
Assay in all cases: protein-binding microarray (PBM); PBM: ~300 nM protein, 6 mM HEPES pH 7.8, 80 mM KCl, 0.5 mM EDTA, 0.5 mM EGTA, 6% glycerol, 35 ng/ul poly-dIdC, 1% milk, 1 h, room temperature; Ap Aiptasia and Nv Nematostella (sea anemones) / Co Capsaspora / Aq Amphimedon (sponge) / Dm Drosophila / Hu human; RHD is the Rel homology domain; high values mean tight binding
Settings in all cases: dsDNA, one strand shown
GST-Ap-NF-kB RHD = molecular target: T1, GST-Ap-NF-kB RHD (Exaiptasia pallida (Aiptasia), UniProt A0A913YAJ5 2-422)
T1 sequence: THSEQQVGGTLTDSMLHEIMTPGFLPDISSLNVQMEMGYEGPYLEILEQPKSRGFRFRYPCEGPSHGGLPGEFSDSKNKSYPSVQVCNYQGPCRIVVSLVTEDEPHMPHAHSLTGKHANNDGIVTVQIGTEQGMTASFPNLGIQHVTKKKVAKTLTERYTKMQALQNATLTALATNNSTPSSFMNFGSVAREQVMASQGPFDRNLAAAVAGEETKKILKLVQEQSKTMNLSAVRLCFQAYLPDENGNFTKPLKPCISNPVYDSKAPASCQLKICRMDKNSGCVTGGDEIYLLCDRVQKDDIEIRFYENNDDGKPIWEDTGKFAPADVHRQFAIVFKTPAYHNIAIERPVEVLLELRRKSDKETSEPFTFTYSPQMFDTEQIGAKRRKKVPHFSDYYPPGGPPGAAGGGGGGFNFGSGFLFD

[1] = molecular target: T2, GST-Nv-NF-kB (Cys allele) (Nematostella vectensis, UniProt E5G601 2-411)
T2 sequence: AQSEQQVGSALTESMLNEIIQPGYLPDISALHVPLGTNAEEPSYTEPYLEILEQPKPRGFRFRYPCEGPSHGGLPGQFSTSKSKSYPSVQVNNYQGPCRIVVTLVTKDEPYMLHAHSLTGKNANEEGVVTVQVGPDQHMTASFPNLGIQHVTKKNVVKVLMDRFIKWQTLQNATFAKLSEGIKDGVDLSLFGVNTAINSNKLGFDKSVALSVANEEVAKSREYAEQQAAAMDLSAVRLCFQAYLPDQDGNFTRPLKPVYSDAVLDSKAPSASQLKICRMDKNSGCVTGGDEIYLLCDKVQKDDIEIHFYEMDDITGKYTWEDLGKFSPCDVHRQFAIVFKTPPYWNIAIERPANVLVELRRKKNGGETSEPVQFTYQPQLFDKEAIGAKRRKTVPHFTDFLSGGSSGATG

[2] = molecular target: T3, GST-Nv-NF-kB (Ser allele) (Nematostella vectensis, UniProt A7UNT2 2-411)
T3 sequence: T2 sequence with Q21R, C66S, S207N, E215Q, V217A, E225K, A268E, D399E

GST-Dm-Relish = molecular target: T4, GST-Dm-Relish (Drosophila melanogaster, UniProt Q94527 99-473)
T4 sequence: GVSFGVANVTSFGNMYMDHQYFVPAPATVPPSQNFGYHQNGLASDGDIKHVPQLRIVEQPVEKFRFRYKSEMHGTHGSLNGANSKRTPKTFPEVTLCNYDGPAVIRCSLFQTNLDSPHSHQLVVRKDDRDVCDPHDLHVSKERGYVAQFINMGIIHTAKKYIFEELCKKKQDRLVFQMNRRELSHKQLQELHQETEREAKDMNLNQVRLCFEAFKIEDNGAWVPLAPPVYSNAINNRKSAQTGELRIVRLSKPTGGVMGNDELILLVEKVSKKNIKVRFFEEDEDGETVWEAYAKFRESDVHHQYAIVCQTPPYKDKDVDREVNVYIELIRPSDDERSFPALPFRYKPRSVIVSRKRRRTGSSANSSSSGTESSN

GST-Aq-NF-kB = molecular target: T5, GST-Aq-NF-kB (Amphimedon queenslandica, UniProt A9Y5G7 2-389)
T5 sequence: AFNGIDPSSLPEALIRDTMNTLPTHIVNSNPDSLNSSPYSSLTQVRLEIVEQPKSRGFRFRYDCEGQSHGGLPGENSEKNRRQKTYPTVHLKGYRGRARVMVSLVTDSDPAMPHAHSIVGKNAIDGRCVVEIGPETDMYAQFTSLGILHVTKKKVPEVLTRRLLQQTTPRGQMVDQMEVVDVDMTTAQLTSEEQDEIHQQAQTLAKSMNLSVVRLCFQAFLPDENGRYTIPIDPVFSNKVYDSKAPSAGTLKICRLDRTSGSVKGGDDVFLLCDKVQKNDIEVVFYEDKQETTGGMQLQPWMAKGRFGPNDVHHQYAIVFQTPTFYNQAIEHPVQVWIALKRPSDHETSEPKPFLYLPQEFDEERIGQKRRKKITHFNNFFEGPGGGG

GST-Hu-p50 = GST-Hu-p50 (Homo sapiens, UniProt P19838 7-356)
GST-Co-NF-kB = molecular target: T6, GST-Co-NF-kB (Capsaspora owczarzaki, UniProt F1ARL5 200-546)
T6 sequence: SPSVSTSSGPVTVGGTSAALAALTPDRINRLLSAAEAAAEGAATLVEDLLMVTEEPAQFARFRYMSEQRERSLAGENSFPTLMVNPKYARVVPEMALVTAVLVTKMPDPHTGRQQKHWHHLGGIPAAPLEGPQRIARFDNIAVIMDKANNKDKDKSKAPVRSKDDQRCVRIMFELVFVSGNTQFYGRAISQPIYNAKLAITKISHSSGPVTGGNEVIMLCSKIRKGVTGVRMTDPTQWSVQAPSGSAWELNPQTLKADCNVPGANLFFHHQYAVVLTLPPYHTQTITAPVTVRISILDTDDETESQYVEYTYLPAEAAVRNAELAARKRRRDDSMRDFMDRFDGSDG

Chain of GST-Hu-p50 (P19838 7-356): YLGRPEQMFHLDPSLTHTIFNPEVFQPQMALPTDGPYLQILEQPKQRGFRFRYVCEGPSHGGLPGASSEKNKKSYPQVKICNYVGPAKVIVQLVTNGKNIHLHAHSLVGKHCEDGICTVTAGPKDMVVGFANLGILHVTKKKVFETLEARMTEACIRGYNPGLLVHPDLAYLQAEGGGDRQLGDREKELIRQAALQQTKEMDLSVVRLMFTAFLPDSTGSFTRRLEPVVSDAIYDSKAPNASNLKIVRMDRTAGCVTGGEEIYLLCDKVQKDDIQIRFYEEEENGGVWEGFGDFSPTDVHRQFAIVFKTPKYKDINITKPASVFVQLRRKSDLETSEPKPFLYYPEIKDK

Sequence | binding signal (GST-Ap-NF-kB RHD) | binding signal [1] | binding signal [2] | binding signal (GST-Dm-Relish) | binding signal (GST-Aq-NF-kB) | binding signal (GST-Hu-p50) | binding signal (GST-Co-NF-kB)
CCGATTAACATCAGGGAGTTCACTGATGTTAATCGGGTCTTGATTCGCTTGACGCTGCTG | 2.23 z-score | 2.42 z-score | 1.78 z-score | 5.79 z-score | 4.22 z-score | 2.32 z-score | –
CCGATTAACATCAGGGTACTACCTGATGTTAATCGGGTCTTGATTCGCTTGACGCTGCTG | 2.34 z-score | 1.63 z-score | 2.2 z-score | 1.62 z-score | 4.13 z-score | 1.43 z-score | –
CCGATTAACATCAGGGGAAGTTATGATGTTAATCGGGTCTTGATTCGCTTGACGCTGCTG | 7.14 z-score | 9.1 z-score | 9.37 z-score | 7.34 z-score | 7.08 z-score | 6.64 z-score | 7.7 z-score
CCGATTAACATCAAGGGAACCCCTGATGTTAATCGGGTCTTGATTCGCTTGACGCTGCTG | 5.4 z-score | 3.13 z-score | 1.95 z-score | 9.38 z-score | 5.18 z-score | 3.12 z-score | –
CCGATTAACATCAGAAAAGTACCTGATGTTAATCGGGTCTTGATTCGCTTGACGCTGCTG | 3.82 z-score | 6.4 z-score | 9.87 z-score | 8.45 z-score | 4.69 z-score | 6.05 z-score | –
CCGATTAACATCAAAGAAGTCCCTGATGTTAATCGGGTCTTGATTCGCTTGACGCTGCTG | 5.78 z-score | 6.68 z-score | 6.97 z-score | 5.18 z-score | 5.56 z-score | 5.29 z-score | –
CCGATTAACATCAGGGGAGGGAATGATGTTAATCGGGTCTTGATTCGCTTGACGCTGCTG | 3.95 z-score | 5.44 z-score | 5.03 z-score | 2.13 z-score | 5.17 z-score | 3.3 z-score | 5.53 z-score
CCGATTAACATCAGGGGACTTACTGATGTTAATCGGGTCTTGATTCGCTTGACGCTGCTG | 5.97 z-score | 5.56 z-score | 5.43 z-score | 8.32 z-score | 5.66 z-score | 5.68 z-score | 2.17 z-score
CCGATTAACATCAGGGACTTTACTGATGTTAATCGGGTCTTGATTCGCTTGACGCTGCTG | 5.17 z-score | 6.47 z-score | 6.59 z-score | 7.99 z-score | 6.61 z-score | 5.06 z-score | –
CCGATTAACATCAAAATCCCCCGTGATGTTAATCGGGTCTTGATTCGCTTGACGCTGCTG | 9.02 z-score | 9.33 z-score | 10.1 z-score | 9.89 z-score | 7.76 z-score | 8.02 z-score | 8.56 z-score
CCGATTAACATCAGGGGCTTTACTGATGTTAATCGGGTCTTGATTCGCTTGACGCTGCTG | 4.24 z-score | 5.11 z-score | 3.48 z-score | 7.41 z-score | 5.73 z-score | 4.83 z-score | –
CCGATTAACATCAGGGTTTTTAGTGATGTTAATCGGGTCTTGATTCGCTTGACGCTGCTG | 2.02 z-score | 1.3 z-score | 2.09 z-score | 2.9 z-score | 2.58 z-score | 1.99 z-score | –
CCGATTAACATCAGGAGAGTACCTGATGTTAATCGGGTCTTGATTCGCTTGACGCTGCTG | 1.28 z-score | 2.32 z-score | 3.99 z-score | 2.54 z-score | 3.47 z-score | 2.62 z-score | –
CCGATTAACATCACGAAAGTCCCTGATGTTAATCGGGTCTTGATTCGCTTGACGCTGCTG | 6.26 z-score | 6.77 z-score | 7.54 z-score | 5.86 z-score | 5.78 z-score | 5.45 z-score | –
CCGATTAACATCAGGGATTTCACTGATGTTAATCGGGTCTTGATTCGCTTGACGCTGCTG | 2.71 z-score | 2.33 z-score | 1.49 z-score | 6.3 z-score | 4.19 z-score | 2.38 z-score | –
CCGATTAACATCAATCTCCCCCCTGATGTTAATCGGGTCTTGATTCGCTTGACGCTGCTG | 7.54 z-score | 5.24 z-score | 7.29 z-score | 4.23 z-score | 5.63 z-score | 6.63 z-score | 8.72 z-score
CCGATTAACATCAGGAAAGACCCTGATGTTAATCGGGTCTTGATTCGCTTGACGCTGCTG | 2.17 z-score | 4.11 z-score | 1.92 z-score | 4.41 z-score | 6.37 z-score | 3.3 z-score | –
CCGATTAACATCAAGGAAGTCCCTGATGTTAATCGGGTCTTGATTCGCTTGACGCTGCTG | 5.76 z-score | 5.94 z-score | 5.82 z-score | 7.11 z-score | 5.83 z-score | 4.82 z-score | –
CCGATTAACATCAAGAATCCCCCTGATGTTAATCGGGTCTTGATTCGCTTGACGCTGCTG | 9.83 z-score | 9.82 z-score | 10.5 z-score | 9.1 z-score | 7.61 z-score | 7.83 z-score | 6.36 z-score
CCGATTAACATCAGGGACTTCCATGATGTTAATCGGGTCTTGATTCGCTTGACGCTGCTG | 5.02 z-score | 5.5 z-score | 5.01 z-score | 6.69 z-score | 5.53 z-score | 4.56 z-score | –
CCGATTAACATCAGGGACATACCTGATGTTAATCGGGTCTTGATTCGCTTGACGCTGCTG | 2.52 z-score | 3.64 z-score | 1.01 z-score | 3.64 z-score | 5.64 z-score | 2.14 z-score | –
CCGATTAACATCAGAGAAGCCCCTGATGTTAATCGGGTCTTGATTCGCTTGACGCTGCTG | 4.39 z-score | 5.41 z-score | 4.05 z-score | 3.44 z-score | 5.35 z-score | 4.67 z-score | –
CCGATTAACATCACGCAAATCCCTGATGTTAATCGGGTCTTGATTCGCTTGACGCTGCTG | 2.1 z-score | 1.61 z-score | 1.22 z-score | 1.24 z-score | 2 z-score | 1.33 z-score | –
CCGATTAACATCAGAAAAATACCTGATGTTAATCGGGTCTTGATTCGCTTGACGCTGCTG | 1.31 z-score | 2.43 z-score | 3.74 z-score | 4.9 z-score | 3.17 z-score | 3.16 z-score | –
CCGATTAACATCAGGGAGTCACCTGATGTTAATCGGGTCTTGATTCGCTTGACGCTGCTG | 3.25 z-score | 1.16 z-score | 1.39 z-score | 8.86 z-score | 3.63 z-score | 1.96 z-score | –
